# Screens deposited in PubChem by several laboratories.
# Shown are actives, neighbours in structure and some others; about 4.2% of the full set was active somewhere.
# Hsp70 act: transcriptional activators of Hsp70; HeLa Hsp70 promoter luciferase reporter, luminescence; scaled: vehicle 0, proteasome-inhibitor control 100%; activation, % at 10 µM; hit rate 0.04% among 200,000; AID 1203;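 active means activation above the mean across all tested compounds plus 3 SD, cutoff set per campaign, cut at about 5.5% in these data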;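 further: 100% = MG132 at 30 µM as the positive control and 0% = DMSO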
# S1P4 antagonist: antagonists of human S1P4 receptor; S1P4-expressing cells, antagonist mode, reporter read-out; hit rate 0.26% among 220,000; inhibition, % at 4.98 µM; AID 1510; in the data active means inhibition above about 29%;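 further: 0% = wells stimulated with agonist and 100% = vehicle wells without agonist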
# Target sequence (O95977 whole entry, looked up): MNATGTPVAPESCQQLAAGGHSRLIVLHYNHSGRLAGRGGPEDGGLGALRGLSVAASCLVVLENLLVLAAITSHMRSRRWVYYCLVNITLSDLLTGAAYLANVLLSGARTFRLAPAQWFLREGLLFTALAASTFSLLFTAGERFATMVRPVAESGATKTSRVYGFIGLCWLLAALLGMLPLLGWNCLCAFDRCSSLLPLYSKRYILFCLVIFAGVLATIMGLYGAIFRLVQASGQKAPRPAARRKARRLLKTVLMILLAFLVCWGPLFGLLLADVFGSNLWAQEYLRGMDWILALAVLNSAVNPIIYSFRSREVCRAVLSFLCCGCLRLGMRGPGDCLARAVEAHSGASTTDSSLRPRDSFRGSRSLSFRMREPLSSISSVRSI
# S1P4 agonist: agonists of human S1P4 receptor | O95977 | S1P4-expressing cell line, agonist reporter assay | hit rate 0.35% among 220,000 | activation, % at 4.98 µM | AID 1509; in the data active means activation above about 11%;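 further: 0% = DMSO vehicle and 100% = reference agonist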
# CHOP inhibitor: blocks CHOP induction under ER stress. hit rate 3.8% among 220,000. AID 2732. inhibition, % at 10 µM. CHO-K1 CHOP-promoter luciferase, tunicamycin-induced, 15-18 h;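 active means compounds that reduced the stress-induced luciferase reporter signal by more than about 70% of percent inhibition, limit read from the data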;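 further: 0% = tunicamycin plus vehicle and 100% = wells without tunicamycin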
# The depositor's hits bear a star; nt = no result shown.
SMILES,Hsp70 act,S1P4 antagonist,S1P4 agonist,CHOP inhibitor
Cc1cccc(OCC(=O)N/N=C/c2ccc3c(c2)OCO3)c1,-0.2,14.5,0.1,13.6
CCc1ccc(S(=O)(=O)ON2C(=O)c3ccccc3C2=O)cc1,0.0,-12.6,0.0,95.1*
CCC(=O)NC(NC(=S)Nc1cccc2cccnc12)C(Cl)(Cl)Cl (stereo unspecified),-0.3,-7.6,-0.1,9.7
O=c1cc(-c2ccccc2)[nH]c2cc(Cl)ccc12,0.1,-4.9,1.7,-13.9
Cc1ccccc1OCC(=O)NNC=O,-0.2,-19.0,0.5,6.5
CCOC(=O)N=Nc1c(O)n(Cc2ccccc2)c2ccccc12,0.3,8.9,-1.0,79.7*
COC(=O)c1ccc(COC(=O)c2ccc(N(C)C)cc2)cc1,0.0,-2.5,2.0,79.8*
N#Cc1c(C(F)(F)F)cc(C2CC2)nc1N1CCCC1,-0.2,-2.0,-1.0,83.1*
C=CCn1c(=O)/c(=C/c2ccc(O)cc2)s/c1=C(/C#N)c1nnc2n1CCCCC2,0.0,4.0,-0.2,37.5
CS(=O)(=O)Nc1ccccc1Oc1ccccc1,-0.3,-15.8,-1.2,14.3
CCOC(=O)c1ccccc1NC(=O)c1cccs1,-0.1,-6.5,1.8,91.5*
Cc1cccc(NC(=O)CSc2nnc(-c3cc(C)n(-c4ccccc4)c3C)o2)c1C,-0.2,2.8,-1.0,90.8*
CC1(C)N=C(SCC(=O)Nc2ccc(Cl)cc2)C(c2ccc(Cl)cc2)=N1,-0.5,17.0,-1.1,72.5*
Cc1ccc(-c2nnc3ccc(SCC(=O)N4CCCc5ccccc54)nn23)cc1,-0.3,-7.2,4.0,59.1
CCC1SC2=NC(C)=C(C(=O)OCCOC)C(c3ccc(C(=O)OC)cc3)N2C1=O (stereo unspecified),-0.1,6.8,0.6,11.6
Cc1[nH]nc(NCCO)c1[N+](=O)[O-],-0.1,7.9,-2.1,9.3
COC(=O)c1ccc(C)c(NC(=O)CCc2ccc(OC)c(OC)c2)c1,-0.4,-4.5,-2.1,-13.8
O=C1c2cccc3c(N4CCCCC4)ccc(c23)C(=O)N1c1ccc(O)cc1,-0.2,-17.5,1.4,106.4*
COC(=O)c1ccccc1NC(=O)CCCn1nc([N+](=O)[O-])cc1C,-0.1,-12.3,1.0,4.1
COc1cc(C)ccc1OCCOc1c(C)cccc1Cl,-0.2,7.0,0.2,70.7*
Cn1cc(CN2CCCC(CO)(Cc3cccc(Cl)c3)C2)cn1 (stereo unspecified),0.3,-15.0,0.6,22.4
CC(Sc1nc(-c2ccccc2)cc(C(F)(F)F)n1)C(=O)N1CCOCC1 (stereo unspecified),-0.4,1.2,-1.4,-2.7
CC1(C)CC2CC(C)(CN2C(=O)COc2cccc3ccccc23)C1 (stereo unspecified),-0.4,2.5,-1.2,91.3*
CCOC(=O)c1c(C)nc2c(C#N)cnn2c1C,-0.3,12.2,-0.3,25.5
COc1ccc2[nH]c(C)c(CCNC(=S)Nc3cccc(C)c3C)c2c1,-0.3,8.4,1.6,14.3
SMILES,Hsp70 act,S1P4 antagonist,S1P4 agonist,CHOP inhibitor
OCCN1CCN(C(c2cccs2)c2ccc3cccnc3c2O)CC1 (stereo unspecified),-0.5,-4.4,-1.6,nt
COC(=O)C1=C(C)N(Cc2ccco2)C(=O)N[C@H]1c1ccccc1,0.1,12.2,1.6,-0.8
Nc1nc(-c2ccccc2)c(-c2ccc([N+](=O)[O-])cc2)s1,-0.1,-6.0,-0.8,74.2*
CCOC(=O)N1CCN(c2nc(-c3ccc(F)cc3)cs2)CC1,-0.3,-6.8,-3.3,78.4*
Cc1ccc(C)c(S(=O)(=O)N/N=C/c2ccc(C(=O)O)cc2)c1,-0.2,-12.0,0.4,16.7
COc1ccc(NC(=O)C2C3C=CC(C3)C2C(=O)NCc2ccco2)c(OC)c1 (stereo unspecified),0.0,-1.1,-0.2,37.6
O=C(COc1cccc2ccccc12)N1c2ccccc2CCc2ccccc21,-0.1,-2.6,0.5,73.5*
Cc1nc(-c2ccc(C(=O)O)cc2)cs1,-0.3,-10.2,2.3,-7.6
O=C1CC(C(=O)Nc2ccc(Cl)cc2)S/C(=N\N=C\c2ccco2)N1 (stereo unspecified),nt,3.7,-0.8,5.3
Cc1[nH]c2ccccc2c1SCc1ccccc1,-0.4,-1.2,2.9,82.9*
Cc1ccc(/C=C/C2=NN(Cc3ccccc3Cl)C(=O)CC2)cc1,-0.2,-2.1,0.7,73.7*
Cc1ccc2nc(NCCCN3CCOCC3)c(C=NCCCN3CCOCC3)c(=O)n2c1,-0.3,-13.4,-0.9,-9.6
COc1ccc2c(c1OC)C(=O)OC2Nc1ccccn1 (stereo unspecified),-0.1,-3.4,-0.9,4.2
Cc1cc(-n2nnc3ccccc32)nc2ccccc12,-0.1,-27.6,1.1,60.8
Cc1cc(C)c(C)c(S(=O)(=O)NCC(=O)Nc2sc3c(c2C(N)=O)CCCC3)c1C,-0.3,21.6,-4.1,94.6*
CC(C)CC(COCc1cccc(Cl)c1)N1CCN(C(=O)c2ccc(C(F)(F)F)cc2)CCC1=O (stereo unspecified),-0.1,10.5,2.7,76.8*
